# Data: PubChem BioAssay (EPA / NIEHS)
# Results filed as inconclusive are left out. Calls of active or inactive are those of the source. How the source made its calls, unless noted: active means hit-call score of the fitted dose curve at least 0.9, where 1 is the maximum; inactive means score below 0.9.
# How the values were obtained:
# [1] = ATG_PBREM_CIS: Attagene CIS-FACTORIAL HepG2 Assay for human Phenobarbital-responsive Enhancer Module (PBREM) (AID 2282955); conditions: HepG2 PBREM cis-reporter, Attagene multiplexed transcription; actives raise or lower the signal
# How it was run: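 HepG2 cells transiently transfected with multiple cis-regulated reporter transcription units; endogenous factor activity at the PBREM element measured as reporter mRNA 24 h after dosing, via RT-PCR and capillary electrophoresis of fluorescent fragments; bidirectional fitting versus DMSO.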
# [2] = ATG_PXRE_CIS: Attagene CIS-FACTORIAL HepG2 Assay for human Pregnane X Receptor Element (PXRE) (AID 2282957); conditions: HepG2 Attagene CIS-FACTORIAL PXRE reporter, mRNA; actives raise or lower the signal
# How it was run: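 HepG2 cells transiently transfected with cis-element-driven multiplexed reporter units; after 24 h chemical exposure, reporter mRNA measured by RT-PCR, 6-FAM labelling, HpaI digestion and capillary electrophoresis. Bidirectional fitting relative to DMSO.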
# [3] = ATG_PPRE_CIS: Attagene CIS-FACTORIAL HepG2 Assay for human Peroxisome Proliferator-activated Response Element (PPRE) (AID 2282958); conditions: HepG2 PPRE cis-element reporter, Attagene transcription factor profiling; actives raise or lower the signal
# How it was run: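 HepG2 cells transiently transfected with multiplexed cis-element reporter units measure endogenous transcription factor activity. After 24 h compound exposure, reporter mRNA is quantified by RT-PCR, 6-FAM labeling, HpaI digestion and capillary electrophoresis; bidirectional fits are made against DMSO baseline.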
# [4] = ATG_RORE_CIS: Attagene CIS-FACTORIAL HepG2 Assay for human RAR-related Orphan Receptor Element (RORE) (AID 2282959); conditions: HepG2 Attagene cis-factorial RORE reporter, mRNA; actives raise or lower the signal
# How it was run: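 HepG2 cells transiently transfected with multiple cis-element reporter transcription units, exposed to chemical for 24 h. Reporter mRNA quantified by RT-PCR, 6-FAM primer-extension labeling, HpaI digestion and capillary electrophoresis; bidirectional fit versus DMSO baseline.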
# [5] = ATG_Sox_CIS: Attagene CIS-FACTORIAL HepG2 Assay for human SRY-box transcription factor (SOX) (AID 2282960); conditions: HepG2 Attagene cis-factorial SOX reporter, mRNA; actives raise or lower the signal
# How it was run: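 HepG2 cells transiently transfected with cis-element-driven multiple reporter transcription units, dosed 24 h; reporter mRNA measured by RT-PCR, FAM labelling, HpaI digestion and capillary electrophoresis. Bidirectional fit versus DMSO baseline.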
# [6] = target: Transcription factor Sp1 (Homo sapiens) (UniProt P08047); experiment: ATG_Sp1_CIS: Attagene CIS-FACTORIAL HepG2 Assay for human Specificity Protein 1 (Sp1) (AID 2282961); conditions: HepG2 Sp1 cis-reporter transcription, actives raise or lower the signal
# How it was run: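 HepG2 cells transiently transfected with multiple reporter transcription units driven by cis-regulatory elements; Sp1-responsive reporter mRNA measured 24 h after dosing by RT-PCR and capillary electrophoresis fluorescence, fitted bidirectionally against DMSO baseline.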
# [7] = ATG_SREBP_CIS: Attagene CIS-FACTORIAL HepG2 Assay for human Sterol Regulatory Element Binding (SREBP) (AID 2282962); conditions: HepG2 Attagene cis-factorial SREBP reporter, mRNA; actives raise or lower the signal
# How it was run: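 mRNA induction of transfected cis-promoter reporters in HepG2 cells, 24 h post-dose. Detection: RT-PCR with 6-FAM-labelled products, HpaI digest, capillary electrophoresis. DMSO served as negative control and baseline.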
# [8] = target: Signal transducer and activator of transcription 3 (Homo sapiens) (UniProt P40763); experiment: ATG_STAT3_CIS: Attagene CIS-FACTORIAL HepG2 Assay for human Signal Transducer and Activator of Transcription 3 (STAT3) (AID 2282963); conditions: HepG2, Attagene cis-factorial STAT3 reporter transcription; actives raise or lower the signal
# How it was run: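 Endogenous STAT3-responsive cis-element activity was read in transiently transfected HepG2 cells after 24 h treatment. Reporter transcripts were quantified via RT-PCR and capillary electrophoresis, with DMSO as negative control and bidirectional curve fitting.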
# [9] = ATG_TA_CIS: Attagene CIS-FACTORIAL HepG2 Assay for human TA Basal Promoter (AID 2282964); conditions: HepG2 Attagene CIS-factorial TA basal promoter reporter; actives raise or lower the signal
# How it was run: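 Background-control readout: TA basal promoter reporter mRNA, fitted in both directions relative to DMSO. Measured by RT-PCR and capillary electrophoresis 24 hours after treating HepG2 human liver cells transiently carrying multiplexed cis-regulated reporter constructs.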
# [10] = ATG_TCF_b_cat_CIS: Attagene CIS-FACTORIAL HepG2 Assay for human T-Cell-Factor with beta-catenin (TCF/b-cat) (AID 2282965); conditions: HepG2 TCF/beta-catenin cis-reporter transcription, actives raise or lower the signal
# How it was run: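 Measured: reporter mRNA in HepG2 transiently transfected with cis-promoter reporter units, 24 h after chemical addition. Fitting was bidirectional, DMSO as negative control.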
# [11] = ATG_TAL_CIS: Attagene CIS-FACTORIAL HepG2 Assay for human TAL Basal Promoter (AID 2282966); conditions: HepG2 Attagene cis-factorial TAL promoter reporter; actives raise or lower the signal;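 further: background control endpoint measuring basal TAL promoter reporter mRNA not a specific factor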
# How it was run: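 HepG2 cells transiently transfected with multiplexed cis-promoter reporter units, dosed 24 h. Reporter mRNA quantified by RT-PCR, 6-FAM labelling, HpaI digestion and capillary electrophoresis; TAL basal promoter serves as background control, fitted bidirectionally versus DMSO.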
# [12] = ATG_TGFb_CIS: Attagene CIS-FACTORIAL HepG2 Assay for human Transforming Growth Factor (TGF) (AID 2282967); conditions: HepG2 Attagene CIS TGFb reporter, mRNA transcription; actives raise or lower the signal
# How it was run: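 Endogenous TGFB1-linked transcription factor activity read as reporter mRNA via RT-PCR and capillary electrophoresis, 24 h after dosing transiently transfected HepG2 cells. Gain or loss of signal fitted relative to DMSO.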
# [13] = target: Nuclear receptor subfamily 1 group I member 3 (Homo sapiens) (UniProt Q14994); experiment: ATG_CAR_TRANS: Attagene TRANS-FACTORIAL HepG2 Assay for human Constitutive Androstane Receptor (CAR) (AID 2282969; active means hit-call score of the fitted dose curve at least 0.9, where 1 is the maximum;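 further: activators raise reporter mRNA above DMSO so AC50 marks induction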); conditions: HepG2 Attagene TRANS-FACTORIAL CAR reporter
# How it was run: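 Readout is reporter mRNA induction, quantified by fluorescent primer extension and capillary electrophoresis after RT-PCR. Cells were HepG2 transiently carrying chimeric NR-Gal4 constructs with GAL4-UAS reporters, treated for 24 h; activity scored upward from DMSO.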
# [14] = target: Estrogen receptor (Homo sapiens) (UniProt P03372); experiment: ATG_ERa_TRANS: Attagene TRANS-FACTORIAL HepG2 Assay for human Estrogen Receptor alpha (ERa) (AID 2282970; active means hit-call score of the fitted dose curve at least 0.9, where 1 is the maximum); conditions: HepG2 Attagene TRANS ERa GAL4 reporter, mRNA
# How it was run: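 HepG2 cells transiently transfected with multiplexed GAL4-UAS reporter units read out chimeric NR-Gal4 activity. After 24 h compound exposure, reporter mRNA was quantified by RT-PCR, 6-FAM labeling, HpaI digestion and capillary electrophoresis, relative to DMSO.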
# [15] = target: Steroid hormone receptor ERR1 (Homo sapiens) (UniProt P11474); experiment: ATG_ERRa_TRANS: Attagene TRANS-FACTORIAL HepG2 Assay for human Estrogen-Related Receptor alpha (ERRa) (AID 2282971; active means hit-call score of the fitted dose curve at least 0.9, where 1 is the maximum); conditions: HepG2 Attagene TRANS reporter, ERRa transactivation
# How it was run: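 HepG2 cells transiently transfected with GAL4-UAS reporter units and chimeric NR-Gal4 constructs; after 24 hour compound incubation, reporter mRNA quantified by RT-PCR, fluorescent labelling and capillary electrophoresis, gain of signal versus DMSO.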
# [16] = target: X-box-binding protein 1 (Homo sapiens) (UniProt P17861); experiment: ATG_Xbp1_CIS: Attagene CIS-FACTORIAL HepG2 Assay for human X-box Binding Protein 1 (XBP1) (AID 2282972); conditions: HepG2 XBP1 cis-element reporter, Attagene multiplex; actives raise or lower the signal
# How it was run: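 Fluorescence-labelled cDNA fragments from reporter transcripts, separated by capillary electrophoresis, give the signal. Source: HepG2 cells transfected with promoter-driven reporter units, harvested 24 h post-dose. DMSO served as reference for bidirectional curve fitting.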
# [17] = ATG_M_19_TRANS: Attagene TRANS-FACTORIAL HepG2 Assay for M19 Transcription Factor (Internal Marker) (AID 2282974; active means hit-call score of the fitted dose curve at least 0.9, where 1 is the maximum); conditions: HepG2 Attagene TRANS-FACTORIAL M19 internal marker reporter
# How it was run: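 HepG2 cells transiently transfected with multiple GAL4-UAS reporter transcription units were exposed to chemicals for 24 h. Reporter mRNA was read by RT-PCR, 6-FAM primer extension, HpaI digestion and capillary electrophoresis; gain of signal fitted relative to DMSO.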
# [18] = target: Paired box protein Pax-6 (Homo sapiens) (UniProt P26367); experiment: ATG_Pax6_CIS: Attagene CIS-FACTORIAL HepG2 Assay for human Paired Box 6 (PAX6) (AID 2282956); conditions: HepG2 CIS-FACTORIAL PAX6 reporter transcription, RNA readout; actives raise or lower the signal
# How it was run: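 Multiplexed cis-reporter HepG2 system; 24 h treatment; reporter mRNA read by RT-PCR/CE fluorescence; bidirectional fit vs DMSO.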
# [19] = ATG_VDRE_CIS: Attagene CIS-FACTORIAL HepG2 Assay for human Vitamin D Receptor Element (VDRE) (AID 2282968); conditions: HepG2 VDRE cis-reporter transcription, actives raise or lower the signal
# How it was run: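 Reporter mRNA induction, quantified by capillary electrophoresis of fluorescently labelled RT-PCR products, was read 24 h after dosing HepG2 cells carrying transiently transfected cis-regulated reporter units; gain or loss relative to DMSO.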
# [20] = ATG_GAL4_TRANS: Attagene TRANS-FACTORIAL HepG2 Assay for GAL4 (Internal Marker) (AID 2282976; active means hit-call score of the fitted dose curve at least 0.9, where 1 is the maximum); conditions: HepG2 Attagene TRANS GAL4 internal marker reporter
# How it was run: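 Background-control readout: GAL4-UAS reporter transcript in transiently transfected HepG2 cells after 24 h compound exposure. Measured by RT-PCR, 6-FAM primer extension, HpaI digest and capillary electrophoresis; gain-of-signal fit versus DMSO.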
# Estrogen receptor (Homo sapiens), sequence (P03372 whole entry, looked up, the tested form may be a part): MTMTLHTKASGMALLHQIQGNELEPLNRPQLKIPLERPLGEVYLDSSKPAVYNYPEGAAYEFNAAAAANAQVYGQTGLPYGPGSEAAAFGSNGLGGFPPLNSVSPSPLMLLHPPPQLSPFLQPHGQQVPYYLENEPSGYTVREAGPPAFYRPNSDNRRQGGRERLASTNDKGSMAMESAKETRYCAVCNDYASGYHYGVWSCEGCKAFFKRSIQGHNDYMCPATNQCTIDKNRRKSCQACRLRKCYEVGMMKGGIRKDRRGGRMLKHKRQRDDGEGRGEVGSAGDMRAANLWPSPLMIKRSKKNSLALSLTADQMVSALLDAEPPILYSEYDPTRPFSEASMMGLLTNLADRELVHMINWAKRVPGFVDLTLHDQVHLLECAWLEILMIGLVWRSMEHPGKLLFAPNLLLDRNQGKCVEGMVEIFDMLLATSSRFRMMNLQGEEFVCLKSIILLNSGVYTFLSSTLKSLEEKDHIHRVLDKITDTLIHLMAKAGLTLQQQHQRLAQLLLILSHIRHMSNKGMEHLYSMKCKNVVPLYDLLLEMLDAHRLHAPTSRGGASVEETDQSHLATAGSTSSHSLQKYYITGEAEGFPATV
# Paired box protein Pax-6 (Homo sapiens), sequence (P26367 whole entry, looked up): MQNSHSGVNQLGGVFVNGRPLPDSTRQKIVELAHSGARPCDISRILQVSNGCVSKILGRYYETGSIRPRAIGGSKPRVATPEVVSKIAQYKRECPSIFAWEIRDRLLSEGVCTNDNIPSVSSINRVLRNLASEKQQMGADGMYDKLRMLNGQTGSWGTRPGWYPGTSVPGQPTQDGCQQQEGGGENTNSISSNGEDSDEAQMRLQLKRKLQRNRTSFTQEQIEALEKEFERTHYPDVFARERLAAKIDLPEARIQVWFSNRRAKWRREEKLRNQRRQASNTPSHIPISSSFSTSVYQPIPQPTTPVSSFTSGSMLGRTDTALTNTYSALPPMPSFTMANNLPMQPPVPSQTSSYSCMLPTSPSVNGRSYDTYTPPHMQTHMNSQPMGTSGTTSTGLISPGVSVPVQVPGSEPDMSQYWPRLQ
# X-box-binding protein 1 (Homo sapiens), sequence (P17861 whole entry, looked up, the tested form may be a part): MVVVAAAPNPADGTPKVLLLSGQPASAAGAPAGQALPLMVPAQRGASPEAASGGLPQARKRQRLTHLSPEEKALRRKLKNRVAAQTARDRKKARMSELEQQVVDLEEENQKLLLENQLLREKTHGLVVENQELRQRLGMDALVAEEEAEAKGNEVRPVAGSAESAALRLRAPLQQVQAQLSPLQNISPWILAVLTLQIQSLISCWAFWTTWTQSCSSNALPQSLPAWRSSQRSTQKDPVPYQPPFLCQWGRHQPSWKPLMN
# Signal transducer and activator of transcription 3 (Homo sapiens), sequence (P40763 whole entry, looked up): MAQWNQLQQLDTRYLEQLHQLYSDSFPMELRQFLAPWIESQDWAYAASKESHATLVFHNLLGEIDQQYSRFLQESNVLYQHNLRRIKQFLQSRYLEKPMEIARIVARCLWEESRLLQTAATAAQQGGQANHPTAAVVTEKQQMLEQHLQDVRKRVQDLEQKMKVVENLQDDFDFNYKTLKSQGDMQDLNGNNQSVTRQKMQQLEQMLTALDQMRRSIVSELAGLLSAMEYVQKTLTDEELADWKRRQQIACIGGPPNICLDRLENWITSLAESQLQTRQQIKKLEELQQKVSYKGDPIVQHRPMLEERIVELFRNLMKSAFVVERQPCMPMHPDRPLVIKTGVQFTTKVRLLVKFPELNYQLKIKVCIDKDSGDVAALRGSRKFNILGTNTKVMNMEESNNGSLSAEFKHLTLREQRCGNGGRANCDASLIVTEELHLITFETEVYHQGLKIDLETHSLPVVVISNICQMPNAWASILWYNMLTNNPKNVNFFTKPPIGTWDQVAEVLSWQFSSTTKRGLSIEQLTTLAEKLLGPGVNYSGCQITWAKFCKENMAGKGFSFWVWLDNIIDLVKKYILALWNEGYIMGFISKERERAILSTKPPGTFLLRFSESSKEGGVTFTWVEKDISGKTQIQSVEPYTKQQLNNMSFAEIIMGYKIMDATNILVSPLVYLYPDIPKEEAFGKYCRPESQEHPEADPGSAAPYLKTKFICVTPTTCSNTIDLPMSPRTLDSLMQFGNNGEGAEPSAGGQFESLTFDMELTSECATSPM
# Transcription factor Sp1 (Homo sapiens), sequence (P08047 whole entry, looked up): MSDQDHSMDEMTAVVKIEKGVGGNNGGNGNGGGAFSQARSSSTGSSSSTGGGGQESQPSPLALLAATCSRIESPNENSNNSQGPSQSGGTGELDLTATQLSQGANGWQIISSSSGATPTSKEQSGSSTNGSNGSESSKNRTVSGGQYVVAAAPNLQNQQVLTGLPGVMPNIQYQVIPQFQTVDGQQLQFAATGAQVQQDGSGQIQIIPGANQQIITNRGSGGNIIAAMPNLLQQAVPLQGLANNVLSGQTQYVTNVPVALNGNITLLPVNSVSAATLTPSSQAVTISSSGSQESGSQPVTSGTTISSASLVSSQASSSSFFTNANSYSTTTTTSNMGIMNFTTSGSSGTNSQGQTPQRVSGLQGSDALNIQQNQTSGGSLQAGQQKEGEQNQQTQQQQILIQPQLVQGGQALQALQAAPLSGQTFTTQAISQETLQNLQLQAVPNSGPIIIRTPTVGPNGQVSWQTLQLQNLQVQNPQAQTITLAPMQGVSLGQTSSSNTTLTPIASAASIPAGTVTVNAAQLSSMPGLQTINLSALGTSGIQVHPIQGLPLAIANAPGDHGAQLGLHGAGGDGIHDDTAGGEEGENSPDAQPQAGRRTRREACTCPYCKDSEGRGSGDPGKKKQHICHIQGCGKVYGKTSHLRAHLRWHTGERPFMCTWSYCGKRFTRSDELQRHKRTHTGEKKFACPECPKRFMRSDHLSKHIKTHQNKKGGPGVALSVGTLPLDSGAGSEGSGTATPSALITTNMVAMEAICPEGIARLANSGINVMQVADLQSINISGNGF
# Nuclear receptor subfamily 1 group I member 3 (Homo sapiens), sequence (Q14994 whole entry, looked up, the tested form may be a part): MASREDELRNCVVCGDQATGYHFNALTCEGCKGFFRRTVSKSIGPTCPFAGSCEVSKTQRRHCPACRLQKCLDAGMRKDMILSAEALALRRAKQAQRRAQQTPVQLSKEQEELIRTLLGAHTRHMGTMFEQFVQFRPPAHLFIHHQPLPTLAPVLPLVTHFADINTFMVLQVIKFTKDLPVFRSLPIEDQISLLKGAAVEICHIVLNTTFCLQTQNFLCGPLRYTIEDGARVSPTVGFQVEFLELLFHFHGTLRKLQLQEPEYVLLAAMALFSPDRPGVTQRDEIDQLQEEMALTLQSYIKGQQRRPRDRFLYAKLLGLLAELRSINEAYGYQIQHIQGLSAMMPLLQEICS
# Steroid hormone receptor ERR1 (Homo sapiens), sequence (P11474 whole entry, looked up, the tested form may be a part): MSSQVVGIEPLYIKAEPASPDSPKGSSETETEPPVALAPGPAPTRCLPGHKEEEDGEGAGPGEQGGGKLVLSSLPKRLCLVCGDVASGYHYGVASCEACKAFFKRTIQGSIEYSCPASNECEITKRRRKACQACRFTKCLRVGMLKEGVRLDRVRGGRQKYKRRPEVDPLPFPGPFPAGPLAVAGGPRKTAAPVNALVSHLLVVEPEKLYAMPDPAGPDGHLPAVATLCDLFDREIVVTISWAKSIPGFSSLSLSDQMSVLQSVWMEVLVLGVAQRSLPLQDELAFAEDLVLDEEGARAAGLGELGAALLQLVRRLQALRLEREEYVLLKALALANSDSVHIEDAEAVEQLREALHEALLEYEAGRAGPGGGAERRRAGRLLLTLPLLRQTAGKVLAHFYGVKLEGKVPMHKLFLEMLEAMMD
smiles,measurement,setting,value
COC(=O)c1ccc(C(=O)OC)c(C(=O)OC)c1,outcome,[1],inactive
same,outcome,[2],inactive
same,outcome,[3],inactive
same,outcome,[4],inactive
same,outcome,[5],inactive
same,outcome,[6],inactive
same,outcome,[7],inactive
same,outcome,[8],inactive
same,outcome,[9],inactive
same,outcome,[10],inactive
same,outcome,[11],inactive
same,outcome,[12],inactive
same,outcome,[13],inactive
same,outcome,[14],inactive
same,outcome,[15],inactive
same,outcome,[16],inactive
same,outcome,[17],inactive
CCC1COC(=O)O1 (configuration not stated),outcome,[18],inactive
same,AC50,[2],16.6 µM (active)
same,outcome,[3],inactive
same,outcome,[4],inactive
same,outcome,[5],inactive
same,outcome,[6],inactive
same,outcome,[7],inactive
same,outcome,[8],inactive
same,outcome,[9],inactive
same,outcome,[10],inactive
same,outcome,[11],inactive
same,outcome,[12],inactive
same,outcome,[19],inactive
same,outcome,[14],inactive
same,outcome,[16],inactive
CCCCCCCCCCCCC,outcome,[18],inactive
same,outcome,[2],inactive
same,outcome,[3],inactive
same,outcome,[4],inactive
same,outcome,[5],inactive
same,outcome,[6],inactive
same,outcome,[7],inactive
same,outcome,[8],inactive
same,outcome,[9],inactive
same,outcome,[10],inactive
same,outcome,[11],inactive
same,outcome,[12],inactive
same,outcome,[19],inactive
same,outcome,[14],inactive
same,outcome,[16],inactive
same,outcome,[20],inactive
CCCCCCCCCCCCCCCCCCOS(=O)(=O)O,outcome,[18],inactive
same,outcome,[2],inactive
same,outcome,[3],inactive
same,outcome,[4],inactive
same,outcome,[5],inactive
same,outcome,[6],inactive
same,AC50,[7],52.7 µM (active)
same,outcome,[8],inactive
same,AC50,[9],12.4 µM (active)
same,AC50,[10],17.3 µM (active)
same,outcome,[11],inactive
same,outcome,[12],inactive
same,AC50,[19],51.7 µM (active)
same,outcome,[14],inactive
same,outcome,[15],inactive
same,AC50,[16],33.4 µM (active)
same,outcome,[17],inactive
COC(C=C(C)CCC=C(C)C)OC,outcome,[18],inactive
same,AC50,[2],21.7 µM (active)
same,outcome,[3],inactive
same,outcome,[4],inactive
same,outcome,[5],inactive
same,outcome,[6],inactive
same,outcome,[7],inactive
same,outcome,[8],inactive
same,outcome,[9],inactive
same,outcome,[10],inactive
same,outcome,[11],inactive
same,outcome,[12],inactive
same,AC50,[19],76.7 µM (active)
same,outcome,[14],inactive
same,outcome,[16],inactive
same,outcome,[17],inactive
same,outcome,[20],inactive
O=C(Oc1ccccc1)c1ccccc1O,outcome,[1],inactive
same,outcome,[2],inactive
same,outcome,[4],inactive
same,outcome,[5],inactive
same,outcome,[6],inactive
same,outcome,[7],inactive
same,outcome,[8],inactive
same,outcome,[9],inactive
same,outcome,[10],inactive
same,outcome,[11],inactive
same,outcome,[12],inactive
same,outcome,[13],inactive
same,outcome,[14],inactive
same,outcome,[16],inactive
same,outcome,[20],inactive
CCCCCCCO,outcome,[1],inactive
same,outcome,[5],inactive
same,outcome,[6],inactive
same,outcome,[7],inactive
same,outcome,[8],inactive
same,outcome,[9],inactive
same,outcome,[10],inactive
same,outcome,[11],inactive
same,outcome,[12],inactive
same,outcome,[19],inactive
same,outcome,[13],inactive
same,AC50,[14],67.1 µM (active)
same,outcome,[16],inactive
same,outcome,[17],inactive
CC(C)CC(=O)OCc1ccccc1,outcome,[1],inactive
same,outcome,[2],inactive
same,outcome,[3],inactive
same,outcome,[4],inactive
same,outcome,[5],inactive
same,outcome,[6],inactive
same,outcome,[7],inactive
same,outcome,[8],inactive
same,outcome,[9],inactive
same,outcome,[11],inactive
same,outcome,[12],inactive
same,outcome,[19],inactive
same,outcome,[13],inactive
same,outcome,[14],inactive
same,outcome,[16],inactive
same,outcome,[20],inactive
Oc1ccc(-c2ccccc2)c(Cl)c1,outcome,[1],inactive
same,outcome,[2],inactive
same,AC50,[3],33.4 µM (active)
same,outcome,[5],inactive
same,outcome,[7],inactive
same,AC50,[8],54.5 µM (active)
same,outcome,[9],inactive
same,outcome,[10],inactive
same,outcome,[11],inactive
same,outcome,[12],inactive
same,AC50,[19],33.4 µM (active)
same,outcome,[13],inactive
same,AC50,[14],9.14 µM (active)
same,AC50,[16],33.4 µM (active)
same,outcome,[17],inactive
